Active and inactive are the calls of the source. Unless noted, how the calls were made is not given here.
Columns and labels:
[1] = test system: XIP peptide (Xip251-270) binding; assay: XIP fragment 251-270 binding compounds – biochemical, small-molecule microarray, fluorescence 635/667 nm, 0.1 µg/mL protein, primary screen (AID 1182); settings: fluorescent protein binding, 635 nm, higher = more signal, called active from +8 up or from −8 down
[2] = test system: XIP peptide (Xip251-270); assay: compounds binding XIP fragment 251-270 – biochemical, small-molecule microarray, fluorescence 635/667 nm, 0.5 µg/mL protein, primary screen (AID 1183); settings: fluorescence 635 nm, higher = more signal
[3] = blood-stage malaria parasite viability loss – strain 3D7, DAPI fluorescence, 100 nL, primary screen (AID 1184);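 further: parasites grown inside human red blood cells in medium with human serum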; settings: P. falciparum 3D7 growth, 3 d, higher = more signal
[4] = target: Homeobox protein Hox-A13 (Mus musculus) (UniProt Q62424); assay: disruptors of Hoxa13 oligonucleotide interaction – biochemical, fluorescence polarization, labeled oligonucleotide, primary screen (AID 1185); settings: Hoxa13:DNA binding, 15 min, higher = more signal, called active from +8 up or from −8 down
Sequence of Homeobox protein Hox-A13 (Mus musculus) (Q62424 whole entry, looked up): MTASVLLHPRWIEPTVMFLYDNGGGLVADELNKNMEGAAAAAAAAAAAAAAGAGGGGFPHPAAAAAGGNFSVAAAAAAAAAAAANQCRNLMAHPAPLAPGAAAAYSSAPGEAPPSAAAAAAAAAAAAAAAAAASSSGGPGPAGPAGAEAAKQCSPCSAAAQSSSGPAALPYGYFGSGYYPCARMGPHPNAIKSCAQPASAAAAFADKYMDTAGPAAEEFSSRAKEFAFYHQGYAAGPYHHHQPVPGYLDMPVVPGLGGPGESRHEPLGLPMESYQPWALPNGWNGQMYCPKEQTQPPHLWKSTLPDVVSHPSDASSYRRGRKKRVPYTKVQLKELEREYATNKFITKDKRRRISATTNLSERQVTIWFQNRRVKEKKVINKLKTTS

[5] = blockers of DNA damage checkpoint Chk1 activation – imaging, HeLa, hydroxyurea, phospho-Chk1 antibody, percent positive cells, primary screen (AID 1186); settings: hydroxyurea-induced phospho-Chk1 immunofluorescence imaging, higher = more signal
[6] = blockers of DNA damage checkpoint Chk1 activation – imaging, HeLa, hydroxyurea, phospho-Chk1 nuclear intensity, primary screen (AID 1187); settings: hydroxyurea-induced phospho-Chk1 immunofluorescence imaging, higher = more signal

CN(C)CCCNC(=O)[C@@H]1c2ccccc2C(=O)N(Cc2ccccc2C(F)(F)F)[C@H]1c1ccc(CO)cc1
composite z-score [1]: -0.638 (inactive) | composite z-score [2]: 0.0067 | z-score [3]: -0.944 | z-score [4]: -2.62 (inactive) | z-score [5]: -0.316 (inactive) | z-score [6]: -0.164 (inactive)

CC=CC(O)C1C=CC2C(=O)NC(=O)C2N1Nc1ccc(Cl)cc1Cl (stereo unspecified)
composite z-score [1]: -0.223 (inactive) | composite z-score [2]: -0.186 | z-score [3]: 0.179 | z-score [4]: -3.78 (inactive) | z-score [5]: 1.3 (inactive) | z-score [6]: 1.22 (inactive)

COc1ccc([Si](C)(C)[C@@H]2[C@@H](CC(=O)N(CCO)Cc3ccccc3)O[C@]3(C(=O)N(Cc4ccc(I)cc4)c4ccccc43)[C@H]2C)cc1
composite z-score [1]: 1.59 (inactive) | composite z-score [2]: 0.256 | z-score [3]: -2.2 | z-score [4]: -2.17 (inactive) | z-score [5]: -0.168 (inactive) | z-score [6]: -0.299 (inactive)

CC(C)NC(=O)[C@@H]1c2ccccc2C(=O)N(Cc2ccccc2C(F)(F)F)[C@H]1c1ccc(CO)cc1
composite z-score [1]: 0.483 (inactive) | composite z-score [2]: 0.78 | z-score [3]: -0.276 | z-score [4]: -3.17 (inactive) | z-score [5]: 0.41 (inactive) | z-score [6]: 0.405 (inactive)

C[N+](C)(C)CCCC[C@@H]1NC(=O)[C@@H]2C[C@H](C(=O)NCc3ccc(F)cc3)[C@H](c3ccc(O)cc3)N2C1=O
composite z-score [1]: 0.744 (inactive) | composite z-score [2]: 0.0664 | z-score [3]: 0.269 | z-score [4]: -0.882 (inactive) | z-score [5]: 0.0551 (inactive) | z-score [6]: 0.0892 (inactive)

CCC(CC)C(O)C1C=CC2C(=O)N(c3ccccc3)C(=O)C2N1Nc1ccccc1F (stereo unspecified)
composite z-score [1]: 0.977 (inactive) | composite z-score [2]: -0.243 | z-score [3]: -0.0776 | z-score [4]: -3.13 (inactive) | z-score [5]: -0.121 (inactive) | z-score [6]: -0.175 (inactive)

COc1ccc([Si](C)(C)[C@H]2[C@H](CCO)O[C@@]3(C(=O)N(Cc4cccc(N5C(=O)c6ccccc6Oc6ccccc65)c4)c4ccccc43)[C@@H]2C)cc1
composite z-score [1]: 0.505 (inactive) | composite z-score [2]: 0.571 | z-score [3]: -2.82 | z-score [4]: -0.884 (inactive) | z-score [5]: -0.432 (inactive) | z-score [6]: -0.702 (inactive)

CCOC(=O)C1=C[C@@H](C(C)(C)C)N(S(=O)(=O)c2ccc(C)cc2)[C@H]1c1ccc(C#N)cc1
composite z-score [1]: -0.331 (inactive) | composite z-score [2]: 0.662 | z-score [3]: -1.82 | z-score [4]: -0.543 (inactive) | z-score [5]: 0.892 (inactive) | z-score [6]: 1.21 (inactive)

C=CCOC(=O)[C@@H]1[C@H]2C(=O)O[C@H](c3ccccc3)[C@H](c3ccccc3)N2[C@H](c2ccc(OCCOC(=O)[C@H]3C[C@H]4C(=O)N[C@@H](CCCCN(C)C)C(=O)N4[C@H]3c3ccc(O)cc3)cc2)[C@@]12C(=O)Nc1ccc(I)cc12
composite z-score [1]: 0.94 (inactive) | composite z-score [2]: 0.849 | z-score [3]: -1.92 | z-score [4]: 5.3 (inactive) | z-score [5]: 0.289 (inactive) | z-score [6]: 0.419 (inactive)

CCCC=C(CCC)[C@@H](NC(=O)OCC(C)C)c1ccc(C(=O)OC)cc1
composite z-score [1]: 0.402 (inactive) | composite z-score [2]: 0.279 | z-score [3]: -0.102 | z-score [4]: -1.31 (inactive) | z-score [5]: -0.468 (inactive) | z-score [6]: -0.598 (inactive)

O=C(NCCN1CCOCC1)[C@@H]1c2ccccc2C(=O)N(Cc2ccc(OC(F)(F)F)cc2)[C@H]1c1ccc(CO)cc1
composite z-score [1]: 0.441 (inactive) | composite z-score [2]: -0.103 | z-score [3]: -1.05 | z-score [4]: -4.13 (inactive) | z-score [5]: 0.0777 (inactive) | z-score [6]: -0.117 (inactive)

C=C(CCCC)C(=O)CC[C@@H](OC(=O)c1ccccc1-c1ccccc1C(=O)O)c1ccccc1OCCO
composite z-score [1]: 0.721 (inactive) | composite z-score [2]: 0.145 | z-score [3]: -2.92 | z-score [4]: -6.26 (inactive) | z-score [5]: 0.779 (inactive) | z-score [6]: 1.38 (inactive)

CC(C)N1C(=O)C[C@@](C(=O)NCCN2CCOCC2)(c2ccc([N+](=O)[O-])cc2)[C@H]1c1ccc(CO)cc1
composite z-score [1]: 0.534 (inactive) | composite z-score [2]: 0.634 | z-score [3]: 0.289 | z-score [4]: -2.52 (inactive) | z-score [5]: 0.159 (inactive) | z-score [6]: 0.451 (inactive)

COc1cc(CO)cc(I)c1O[C@H]1C=C(C(=O)NCCO)C[C@@H](NC2CCCCCC2)[C@@H]1O
composite z-score [1]: 0.509 (inactive) | composite z-score [2]: 0.649 | z-score [3]: -3.18 | z-score [4]: -7.19 (inactive) | z-score [5]: -0.75 (inactive) | z-score [6]: -1.01 (inactive)

CN1C(=O)C2C(C1=O)C1C=C(c3ccc(CO)cc3)C2C(C2CC2)N1C (stereo unspecified)
composite z-score [1]: 0.017 (inactive) | composite z-score [2]: 0.816 | z-score [3]: -1.97 | z-score [4]: -5.37 (inactive) | z-score [5]: -0.287 (inactive) | z-score [6]: -0.232 (inactive)

CC(C)N1C(=O)c2ccccc2[C@@H](C(=O)NCC(F)(F)F)[C@@H]1c1ccc(CO)cc1
composite z-score [1]: -0.258 (inactive) | composite z-score [2]: -0.245 | z-score [3]: 0.872 | z-score [4]: -1.73 (inactive) | z-score [5]: 0.0626 (inactive) | z-score [6]: 0.11 (inactive)

COC(=O)[C@]1(Cc2ccccc2)N=C(c2ccc(OCCCO)cc2)O[C@@H]1c1ccccc1CN=[N+]=[N-]
composite z-score [1]: 0.506 (inactive) | composite z-score [2]: 0.753 | z-score [3]: -2.47 | z-score [4]: -1.89 (inactive) | z-score [5]: -0.623 (inactive) | z-score [6]: -0.631 (inactive)

[N-]=[N+]=Nc1ccccc1C[C@@]1(C(=O)NCC(O)CO)N=C(c2ccc(OCCCO)cc2)O[C@@H]1c1ccccc1 (stereo partly specified)
composite z-score [1]: 0.105 (inactive) | composite z-score [2]: 0.75 | z-score [3]: -1.45 | z-score [4]: -5.72 (inactive) | z-score [5]: -0.416 (inactive) | z-score [6]: -0.145 (inactive)

COC(=O)[C@@]1(Cc2ccccc2)N=C(c2ccc(OCCCO)cc2)O[C@H]1c1ccccc1CN=[N+]=[N-]
composite z-score [1]: -0.139 (inactive) | composite z-score [2]: 0.85 | z-score [3]: -2.42 | z-score [4]: -1.25 (inactive) | z-score [5]: -0.727 (inactive) | z-score [6]: -0.906 (inactive)

CC1CC/C=C\[C@H]2OC34C=CCN(Cc5ccccc5)C(=O)[C@H]3N(CCCCCCO)C(=O)[C@@H]4C2C(=O)O1 (stereo partly specified)
composite z-score [1]: 1.32 (inactive) | composite z-score [2]: -0.367 | z-score [3]: -0.147 | z-score [4]: -5.85 (inactive) | z-score [5]: 0.0339 (inactive) | z-score [6]: 0.0311 (inactive)

Cc1ccc(S[C@]2(C(=O)NCc3ccccc3)CC(=O)N(Cc3ccccc3C(F)(F)F)[C@@H]2c2ccc(CO)cc2)cc1
composite z-score [1]: 0.903 (inactive) | composite z-score [2]: 0.599 | z-score [3]: 0.78 | z-score [4]: 0.0133 (inactive) | z-score [5]: -0.51 (inactive) | z-score [6]: -0.393 (inactive)
